Assay results from publication PMC4336329 (PLoS ONE, 2015).
In all, about 310,000 compounds went through this assay and about 14,000 (4.5%) showed an effect of 50% or more. Effects have a minus sign here. This is one part of a sample in which strong results are shown more often than they occur.

molecular target: human ether-à-go-go-related gene (hERG) potassium channel (human, UniProt Q12809); assay: primary screen, population patch clamp on CHO cells stably expressing hERG; higher = less effect of the substance
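Note: peak tail current of the secondary pulse compared with the same well before compound.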

Chain of human ether-à-go-go-related gene (hERG) potassium channel (Q12809 whole entry, looked up): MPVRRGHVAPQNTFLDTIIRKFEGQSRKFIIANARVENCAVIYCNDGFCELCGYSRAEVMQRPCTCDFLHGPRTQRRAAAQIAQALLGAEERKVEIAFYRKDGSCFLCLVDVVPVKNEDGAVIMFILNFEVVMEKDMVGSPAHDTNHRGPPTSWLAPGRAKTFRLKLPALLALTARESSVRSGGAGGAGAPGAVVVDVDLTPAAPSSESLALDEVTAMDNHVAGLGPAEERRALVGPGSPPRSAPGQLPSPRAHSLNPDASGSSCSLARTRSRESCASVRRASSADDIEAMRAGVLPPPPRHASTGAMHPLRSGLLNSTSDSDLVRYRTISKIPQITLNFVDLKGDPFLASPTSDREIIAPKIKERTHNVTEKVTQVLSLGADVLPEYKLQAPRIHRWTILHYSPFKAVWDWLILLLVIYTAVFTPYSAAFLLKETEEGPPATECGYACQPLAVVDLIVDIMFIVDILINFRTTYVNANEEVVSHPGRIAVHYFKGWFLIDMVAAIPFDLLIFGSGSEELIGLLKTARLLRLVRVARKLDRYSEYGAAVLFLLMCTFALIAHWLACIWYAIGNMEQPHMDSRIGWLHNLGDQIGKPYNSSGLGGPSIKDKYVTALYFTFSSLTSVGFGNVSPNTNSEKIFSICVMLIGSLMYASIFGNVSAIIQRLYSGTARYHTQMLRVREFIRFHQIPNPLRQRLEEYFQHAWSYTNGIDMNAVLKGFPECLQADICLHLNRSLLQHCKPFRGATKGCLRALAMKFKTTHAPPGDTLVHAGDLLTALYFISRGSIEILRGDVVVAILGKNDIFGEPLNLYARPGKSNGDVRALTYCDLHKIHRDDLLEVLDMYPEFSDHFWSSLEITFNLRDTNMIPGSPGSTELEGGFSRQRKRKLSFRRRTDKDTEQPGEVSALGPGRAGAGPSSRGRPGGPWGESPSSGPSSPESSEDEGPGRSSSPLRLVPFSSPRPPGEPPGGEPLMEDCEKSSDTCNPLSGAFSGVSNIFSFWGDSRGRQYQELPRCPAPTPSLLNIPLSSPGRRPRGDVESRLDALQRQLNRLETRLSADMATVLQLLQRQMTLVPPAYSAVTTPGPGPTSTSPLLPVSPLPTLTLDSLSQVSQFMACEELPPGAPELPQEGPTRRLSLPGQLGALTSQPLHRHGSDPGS

| Structure (SMILES) | hERG current change (%, negative = inhibition) at 10uM |
| --- | --- |
| CCOC(=O)C1(Cc2ccccc2)CCN(Cc2cn(CC(=O)OC)c3ccccc23)CC1 | -78.1% |
| COC(=O)c1nnn(-c2nonc2N)c1CN1CCc2ccccc21 | 4.57% |
| COc1ccc(/C=C/C(=O)N(Cc2ccccc2)c2ccccn2)cc1OC | -76.6% |
| CCOC(=O)C1(Cc2ccccc2)CCCN(Cc2cccc(C(C)=O)c2)C1 (stereo not drawn) | -2.24% |
| O=C(c1ccc([N+](=O)[O-])o1)N1CCN(c2nc3c(F)cc(F)cc3s2)CC1 | -54.7% |
| O=C(CCNS(=O)(=O)c1ccc(Cl)cc1)OCC(=O)N1CCN(C(=O)c2ccco2)CC1 | -47.4% |
| FC(F)(F)c1ccc2nnc(-c3c(Cl)cccc3Cl)n2c1 | -4.48% |
| Cc1ccc(S(=O)(=O)N(Cc2ccc(F)cc2)Cc2ccco2)cc1 | 2.28% |
| CCCOC(=O)c1ccc(NC(=O)COC)cc1 | 1.07% |
| CC(=O)c1cc2c(cc1NC(=O)c1cnc(C)cn1)OCO2 | 4.22% |
| O=C(Nc1ccc(C(=O)N2CCC(O)(c3ccc(Cl)c(C(F)(F)F)c3)CC2)cc1)c1ccc(Br)o1 | 8.21% |
| Cc1ccc(NC(=O)CCN2CC(C)OC(C)C2)cc1C.Cl (stereo not drawn) | 19.1% |
| O=C(N/N=C/c1ccccc1[N+](=O)[O-])c1cccs1 | 5.65% |
| CC(C)(C)[C@@H]1CCC(=O)N(CC[C@H](Sc2ccccc2)c2ccccc2)CC1 | 17.1% |
| COc1ccc(OCC(O)Cn2c(=N)n(CCN3CCOCC3)c3ccccc32)cc1.Cl (stereo not drawn) | -34.7% |
| COc1ccc(N/C=C/C(=O)c2cc(OC)c(OC)c(OC)c2)cc1 | -8.76% |
| O=C1CC(c2cc(-c3ccccc3)no2)C1 | -9.96% |
| COc1cc(NC(=O)C2CCCO2)c(OC)cc1NC(=O)c1ccccc1 (stereo not drawn) | 8.17% |
| Nn1c(SCc2cccc(F)c2)nnc1-c1ccncc1 | -4.03% |
| S=C1NCCNC(=S)NCCOCCOCCOCCN1 | 15.2% |
| O=C(CCC(=O)n1ncc2ccccc21)NCc1ccc(F)cc1 | -18.1% |
| COc1ccc(/C(C)=N/NC(=O)c2cc(-c3cccnc3)nc3ccccc23)cc1 | 10.6% |
| CN(C)CCN(Cc1ccco1)C(=O)c1oc2ccccc2c1NC(=O)COc1ccccc1 | -88.7% |
| Brc1ccc(-c2nnc3c4ccccc4nc(N4CCOCC4)n23)cc1 | -8.42% |
